The record followed here is PubChem BioAssay AID372 (MTDP, 2006).

By inhibition is commonly meant the relative decrease from the control value, in per cent.

Out of some 100,000 compounds screened, about 770 (0.77%) were called active. The sample as a whole holds a higher share of actives than the screen did. Values without a mark were called inactive. Rule as the data show it: active = inhibition above about 50%; inactive = the rest.

This assay has as its target Gag-Pol polyprotein (Human immunodeficiency virus type 1 group M subtype B (isolate HXB2)) (UniProt P04585). Put plainly: RNase H inhibition, HIV 1 Gag Pol polyprotein, FRET biochemical assay, screening (AID 372). Conditions: HIV-1 RT RNase H, FRET RNA/DNA substrate fluorescence; at 10 µM; active compounds read high.
Turning to `Cc1ccc(N=Cc2c(O)n(C3CCCCC3)c(=O)n(C3CCCCC3)c2=O)cc1C`, the inhibition was 6%.
With `Cc1cc2c(cc1C)CN(c1cccc(C(=O)N/N=C/c3ccc(N(C)C)cc3)c1)C2`, the inhibition is 47%.
Consider `Cc1ccc(-c2n[nH]c(=S)n2N=Cc2ccc(O)c(O)c2)cc1`, for which the inhibition was 60% (active).
`COc1ccc(Br)cc1/C=C1\SC(N2CCCC2)=NC1=O`: the inhibition is 19%.
As for `COc1cccc(/C=C2/SC(=O)N(CNc3ccc(Br)cc3C)C2=O)c1`, the inhibition was 58% (active).
For the molecule `Cn1c(=O)c2c(nc(Sc3nc4ccccc4n3Cc3ccccc3)n2C)n(C)c1=O`, the inhibition is 0%.
Turning to `COc1cc(OC)cc(C(=O)N2CCN(c3ccc([N+](=O)[O-])cc3Cl)CC2)c1`, the inhibition was 9%.
Consider `CCOC(=O)C1=C(c2ccccc2)S/C(=C2/C(=S)C(C)(C)N(C(C)=O)c3ccc(OC)cc32)S1`, for which the inhibition was 22%.
Next, `COC(=O)c1ccc(CSc2nnc(CCCN3C(=O)c4cccc5cccc(c45)C3=O)n2-c2ccccc2)cc1`: 15%; `Cc1nc(SCC(=O)c2ccc(O)c(O)c2)c(C#N)c(CC(C)C)c1C(N)=O`: 51% (active); `Cc1cccc(-n2c(C)cc(/C=N/NC(N)=S)c2C)c1`: 56% (active).
Next, `CCOC(=O)c1c(NC(=O)Cc2ccc(Cl)cc2)sc(C(=O)Nc2ccccc2OC)c1C`: 0%.
On to `Cc1ccccc1OCCOc1ccc(Br)cc1/C=C1\SC(N)=NC1=O`, for which the inhibition was 33%.
For `O=C1C=C/C(=N\S(=O)(=O)c2ccc(Cl)c([N+](=O)[O-])c2)c2ccccc21`, the inhibition was 34%.
In the case of `O=c1nc(/C=C/c2ccc(-c3ccc([N+](=O)[O-])cc3Cl)o2)cc(C(F)(F)F)[nH]1`, the inhibition was 20%.
Regarding `Cc1cc(/C=N/NC(N)=S)c(C)n1-c1cccc(Cl)c1`, the inhibition is 54% (active).
On to `COc1cc(/C=C/C(=O)c2c(-c3ccccc3)c3cc(Br)ccc3[nH]c2=O)cc(OC)c1OC`, for which the inhibition is 0%.
As for `O=C(CSc1nc2ccccc2s1)Nc1ccc(Cl)cc1`, the inhibition is 37%.
Consider `Cc1ccc(C(=O)Nc2cc(C)cc(C)c2)cc1`, for which the inhibition is 0%.
For the molecule `O=C(N/N=C/c1ccc(Cl)cc1Cl)c1cc(O)cc(O)c1`, the inhibition was 6%.
As for `Cc1no[n+]([O-])c1COc1ccc(/C=C2\NC(=S)NC2=O)cc1`, the inhibition is 4%.
Take `COc1ccc(C2CC(=O)C3=C(C2)NC(C)=C(C(=O)OCC(C)C)C3c2cc3c(cc2Cl)OCO3)cc1` (centres undefined): the inhibition is 10%.
With `CCN(CC)S(=O)(=O)c1cc(-c2nnc(-c3ccc(C)cc3)o2)ccc1C`, the inhibition was 3%.
Turning to `Nc1nonc1C(=Nc1ccccc1)NOCc1ccc(Cl)cc1Cl`, the inhibition is 32%.
In the case of `CCc1ccccc1N/C=C(\C#N)c1nc(-c2ccc(Cl)cc2)cs1`, the inhibition is 8%.
Consider `COc1ccc(C2CC(=O)C3=C(C2)NC(C)=C(C(=O)OC2CCCC2)C3c2ccc3c(c2)OCO3)cc1` (centres undefined), for which the inhibition is 3%.
Next, `CC(C)(C)c1cc(/C=N/NC(=O)c2ccccc2O)cc(C(C)(C)C)c1O`: 25%; `O=C1S/C(=C/c2ccc(O)c(O)c2)C(=O)N1c1ccccc1`: 60% (active); `Cc1ccc(C(=O)Nc2ccc3oc(-c4ccccc4Cl)nc3c2)cc1[N+](=O)[O-]`: 55% (active).
The figure for `COc1cc(C=C2C(=O)NC(=O)NC2=O)ccc1OCc1c(C)no[n+]1[O-]` is 6%; for `O=C(N/N=C/c1cccc(O)c1O)c1ccccc1` it is 31%; for `CCOC(=O)C1=C(C)N=c2s/c(=C\c3ccc(-c4ccc(OC)cc4[N+](=O)[O-])o3)c(=O)n2C1c1ccc(C)cc1` (centres undefined) it is 44%.
As for `CC(=O)N(C)c1ccc(NC(=O)/C=C/c2ccccc2)cc1`, the inhibition was 9%.
The figure for `C/C(=N/NC(=O)c1ccc2c(c1)OCO2)c1ccc(Br)s1` is 13%; for `Cc1ccc2nc(-c3ccc(Cl)cc3)cn2c1` it is 5%; for `COc1ccc(OC)c(N(CC(=O)N(Cc2ccccc2)Cc2ccccc2)S(=O)(=O)c2ccccc2)c1` it is 21%.
With `Cc1ccc(S(=O)(=O)c2nc(Nc3ccccc3C)sc2Cl)cc1`, the inhibition was 59% (active).
In the case of `C=CCN(CC=C)CCCCOc1cccc(C)c1`, the inhibition is 5%.
The figure for `CC(C)(C)NC(=O)C(=O)N/N=C/c1cccc2ccccc12` is 10%; for `CCOC(=O)CNC(=O)c1ccc([N+](=O)[O-])cc1` it is 4%; for `Cc1sc(NC(=O)c2cc(Cl)ccc2Cl)c(C#N)c1C` it is 4%.
The figure for `Cc1ccc(C(=O)Nc2ccc3nn(-c4ccc(Cl)cc4)nc3c2)cc1[N+](=O)[O-]` is 51% (active).
Turning to `Cc1cc(C(=O)Nc2ccc(S(=O)(=O)Nc3nccs3)cc2)ccc1[N+](=O)[O-]`, the inhibition was 6%.
`COc1cc(NC(=S)NC(=O)c2ccc(C)c(C)c2)ccc1NC(=O)c1cc2ccccc2o1`: the inhibition was 15%.
Regarding `CCOC(=O)C1=C(O)/C(=C/c2ccc(O)c(OC)c2)SC1=Nc1ccccc1`, the inhibition was 50% (active).
With `CC1=C(C(=O)Nc2ccc(Br)cc2)C(c2ccc(Br)cc2)NC(=S)N1` (centres undefined), the inhibition was 11%.
As for `COc1ccc(OC)c(NC(=O)CN(c2ccc(C(C)C)cc2)S(=O)(=O)c2ccccc2)c1`, the inhibition is 8%.
Next, `COc1cccc2cc(-c3csc(Nc4ccccc4C)n3)c(=O)oc12`: 20%; `Cc1ccc(C(=O)Oc2ccccc2C(=S)N2CCOCC2)cc1`: 0%; `Cc1c(Cl)cccc1-c1ccc(C(=O)Nc2cccc(-c3nc4ccccc4o3)c2)o1`: 10%.
The figure for `CC(=O)Nc1ccc(NC(=S)NC(=O)c2cccc(Br)c2)cc1` is 0%.
Take `O=C1C(=O)N(c2nccs2)C(c2ccccc2F)/C1=C(/O)c1ccc(Cl)cc1` (centres undefined): the inhibition is 21%.
As to `CC(=O)Oc1ccc(C(=O)Nc2cccc(C(=O)O)c2C)cc1`, the inhibition was 55% (active).
In the case of `O=C1C(=O)N(c2ccc(Br)cn2)C(c2ccccc2[N+](=O)[O-])/C1=C(/O)c1ccccc1` (centres undefined), the inhibition is 4%.
Turning to `O=S(=O)(Oc1ccc2ccccc2c1)c1cc(Cl)c(Cl)cc1Cl`, the inhibition is 58% (active).
As for `Cc1cc(C)c(C(N)=O)c(Nc2ccccc2)n1`, the inhibition was 5%.
With `COc1cc([N+](=O)[O-])ccc1-c1ccc(C(=O)Nc2ccc(NC(C)=O)cc2)o1`, the inhibition is 26%.
For the molecule `Cc1ccc(C(=O)Nc2ccc(Cc3ccncc3)cc2)cc1[N+](=O)[O-]`, the inhibition was 5%.
As for `COc1ccc(-c2cc(C(F)(F)F)n3nc(C(=O)NC(C)C)c(Cl)c3n2)cc1OC`, the inhibition is 7%.
